In the library only some 10% were active in any assay of this set; here they are far more common.
G9a block = inhibitors of human histone lysine methyltransferase G9a. Potency, µM (titrated, usually from 102 µM), inactives show at the highest dose activity, negative = inhibition, most hits filed as inhibitors. G9a H3K9 monomethylation, AlphaScreen, 2 h. Q96KQ7. hit rate 8.8% among 350,000. AID 504332; note: % is set by controls: 0 for no effect and ±100 for the full control effect; nearly all actives have a fitted effect of over 75% in size
Target sequence (Q96KQ7 913-1193 limits assumed): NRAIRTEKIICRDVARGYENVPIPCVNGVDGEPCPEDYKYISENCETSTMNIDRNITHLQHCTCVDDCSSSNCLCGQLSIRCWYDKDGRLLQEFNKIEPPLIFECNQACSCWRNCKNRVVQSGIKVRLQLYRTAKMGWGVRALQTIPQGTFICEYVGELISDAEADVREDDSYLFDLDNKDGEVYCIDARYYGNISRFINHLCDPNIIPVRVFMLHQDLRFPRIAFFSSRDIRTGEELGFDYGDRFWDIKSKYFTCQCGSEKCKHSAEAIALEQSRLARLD
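Step 1: enzyme (final 20 nM) with compound, 15 min RT. Step 2: substrate peptide 500 nM and SAM 20 uM, 2 h RT. Step 3: anti-H3K9me1 antibody and AlphaScreen beads, 10 min, then plate read.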
HP1b chromo inh = inhibitors of HP1-beta chromodomain binding to methylated histone tails; P83916; AlphaScreen HP1-beta / biotin-H3K9me3 peptide binding; Potency, µM (doses to about 114 µM), without a hit: at the top dose activity change, negative = inhibition, actives largely listed as inhibitors; hit rate 0.56% among 390,000; AID 540317; note: nearly all actives have a fitted effect of over 70% in size
Target sequence (P83916 whole entry, looked up): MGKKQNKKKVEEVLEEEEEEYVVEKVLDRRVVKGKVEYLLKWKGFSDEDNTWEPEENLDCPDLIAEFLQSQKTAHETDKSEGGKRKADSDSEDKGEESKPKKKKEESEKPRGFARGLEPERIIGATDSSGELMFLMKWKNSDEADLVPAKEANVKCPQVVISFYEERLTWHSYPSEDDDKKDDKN
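Compound inhibition of the preformed complex between 50 nM HP1-beta and 50 nM biotinylated H3K9me3 peptide was read by AlphaScreen. Buffer was PBS pH 7.4 with 0.01% Tween-20. Incubations ran 30 min at room temperature, with 10 ug/mL donor/acceptor beads.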
JMJD2A Tudor inh = inhibitors of human JMJD2A Tudor domain; O75164; AlphaScreen JMJD2A-Tudor / H3K4me3 peptide binding; Potency, µM (series often up to 114 µM), for the others: at the top dose activity change, negative = inhibition, actives largely listed as inhibitors; hit rate 4.4% among 390,000; note: % is set by controls: 0 for no effect and ±100 for the full control effect; nearly all actives have a fitted effect of over 50% in size
GLS inhibitor = blocks human kidney-isoform glutaminase activity. GLS enzymatic activity, qHTS titration. Potency, µM (highest dose often 45.5 µM), inactives show top-dose activity change, negative = inhibition, hits mostly inhibitors. hit rate 0.21% among 410,000; note: % is set by controls: 0 for no effect and ±100 for the full control effect
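Compounds were pin-transferred onto hKGA, after which L-glutamine (1 mM solution) and a detection mix of glutamate oxidase, HRP and Amplex Red were added. Initial and 30 min RT fluorescence reads were collected.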
BAZ2B inh = BAZ2B (human) inhibition. hit rate 4.4% among 360,000. AID 504333. AlphaScreen BAZ2B-H3K14Ac peptide displacement. Potency, µM (doses to about 114 µM), without a hit: at the top dose activity change, negative = inhibition, usual class: inhibitors. Q9UIF8; note: % is set by controls: 0 for no effect and ±100 for the full control effect; nearly all actives have a fitted effect of over 60% in size
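Compounds, titrated to a top concentration of 110 uM, were incubated 30 min at room temperature with preformed BAZ2B/acetyl-K14 H3 peptide complex (50 nM each). Proximity signal was measured by AlphaScreen after 20 min with beads.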
Numbers without * were called inactive; [ ] = another dose, or the depositor's remark. Calls come from the whole dose curve; as a rule, active = well fitted curve in the direction sought with a large enough effect; inconclusive = small, poorly fitted or top-dose-only effect, or another doubt; inactive = no such curve, though single readings can be large; an effect the other way counts as inactive or inconclusive. Potency is the fitted concentration of half-maximal effect.

Screening c1ccc(-c2sc3ccccc3c2-c2ccc(OCCN3CCOCC3)cc2)cc1 returned HP1b chromo inh -5%, JMJD2A Tudor inh inconclusive and GLS inhibitor 1%.
`O=S(=O)(CCSc1nc2ccccc2s1)c1nc2ccccc2s1` gave G9a block 7.1µM*, HP1b chromo inh 56%, JMJD2A Tudor inh inconclusive, GLS inhibitor 17% and BAZ2B inh -1%.
For CC1CCN(CC(O)CN2c3ccccc3Sc3ccccc32)CC1 (stereo not given) the results were G9a block inconclusive, HP1b chromo inh -8%, JMJD2A Tudor inh inconclusive, GLS inhibitor 22% and BAZ2B inh inconclusive.
CN(C(=O)c1sc2nc(N3CCCC3)c3c(c2c1N)CC(C)(C)OC3)c1ccccc1 was read as G9a block 45µM*, HP1b chromo inh 38%, JMJD2A Tudor inh 11%, GLS inhibitor -9% and BAZ2B inh -25%.
`Cn1c(=O)n(Cc2ccccc2Cl)c(=O)c2c1[nH]c(=S)n2C` gave G9a block 1.3µM*, HP1b chromo inh inconclusive, JMJD2A Tudor inh 13µM*, GLS inhibitor 14µM* and BAZ2B inh inconclusive.
O=C(NCc1cccs1)C1CCN(c2ccc(S(=O)(=O)N3CCOCC3)cc2Cl)CC1 was read as G9a block -32%[59 µM], HP1b chromo inh 25%, JMJD2A Tudor inh -14%, GLS inhibitor -4% and BAZ2B inh 1%.
`Cc1ccc(/C=N/Nc2nncc(-c3ccccc3)n2)o1` gave G9a block 9%, HP1b chromo inh 55%, JMJD2A Tudor inh -5%, GLS inhibitor -5% and BAZ2B inh -22%.
Screening COc1ccc(C(NC(=O)/C=C\c2ccco2)c2ccc(OC)c(OC)c2)cc1 (stereo not given) returned G9a block 25µM*, HP1b chromo inh -40%, JMJD2A Tudor inh 50µM*, GLS inhibitor -11% and BAZ2B inh -33%.
`COc1ccc(N2C(=O)CN=C2Nc2nc(C)cc(C)n2)cc1` gave G9a block -18%[12.7 µM], HP1b chromo inh 7%, JMJD2A Tudor inh 45µM*, GLS inhibitor -6% and BAZ2B inh 5%.
`Cc1cccc(CNC(=O)c2ccc(NC(=O)C3=CSCCO3)cc2)c1` gave G9a block -9%[59 µM], HP1b chromo inh 8%, JMJD2A Tudor inh 20µM*, GLS inhibitor -30% and BAZ2B inh -17%.
Screening COc1ccccc1-n1c(C)cc(/C=C2\C(=N)N3N=C(CC(=O)N4CCOCC4)SC3=NC2=O)c1C returned G9a block -15%, HP1b chromo inh 51%, JMJD2A Tudor inh 10%, GLS inhibitor 78% and BAZ2B inh 50µM*.
Screening COc1ccc(N2C(=O)CCC(C(=O)N3CCCCC3)C2c2ccc(OC)c(OC)c2)cc1 (stereo not given) returned G9a block 56µM*, HP1b chromo inh 12%, JMJD2A Tudor inh -1%, GLS inhibitor -3% and BAZ2B inh 10%.
`COc1ccc(NC(=O)CN(C)C(=O)c2cccc(S(=O)(=O)N3CCN(c4ccc(F)cc4)CC3)c2)cc1` gave HP1b chromo inh 10%, JMJD2A Tudor inh -31% and GLS inhibitor 15%.
Screening Cc1nnc(C)n1/N=C/c1ccccc1 returned G9a block 23%, HP1b chromo inh 5%, JMJD2A Tudor inh -16%, GLS inhibitor 2% and BAZ2B inh 8%[57.1 µM].
`C#CCOCCOCCOCCNc1nc(N2CCN(C(=O)[C@H](CCCCN)n3cc(CN)nn3)CC2)nc(N2CCN(C(=O)[C@H](CC(N)=O)n3cc(C(N)[C@H](C)CC)nn3)CC2)n1` (stereo not given in full) gave HP1b chromo inh 15%, JMJD2A Tudor inh 40µM* and GLS inhibitor 1%.
For COc1ccc(C(NC(C)=O)c2ccc3cccnc3c2O)c(OC)c1 (stereo not given) the results were G9a block 44%[59 µM], HP1b chromo inh 26%, JMJD2A Tudor inh 79µM*, GLS inhibitor 18% and BAZ2B inh 28µM*.
Cn1c(=S)[nH]c2sc3c(c2c1=O)CCC(C(C)(C)C)C3 (stereo not given) was read as G9a block 40µM* and BAZ2B inh 3%.
Cc1nc2cc(-c3ccc(Cl)cc3)nn2c(NCCN(C)C)c1C was read as G9a block 71µM*, HP1b chromo inh 12%, JMJD2A Tudor inh -34%, GLS inhibitor -4% and BAZ2B inh -35%.
COc1ccc(-c2[nH]c(-c3ccccc3)nc2SCC(=O)Nc2nccs2)cc1 was read as G9a block 11µM*, HP1b chromo inh -4%, JMJD2A Tudor inh inconclusive, GLS inhibitor -5% and BAZ2B inh inconclusive.
`Cc1onc(-c2ccccc2)c1-c1n[nH]c(=S)n1-c1ccccc1Cl` gave G9a block 23%[0.501 µM], HP1b chromo inh 22%, JMJD2A Tudor inh -28%, GLS inhibitor -8% and BAZ2B inh -26%.
For O=C(Nc1nnc([C@H]2C[C@H](O)[C@@H](CO)O2)s1)NC1CCCCC1 the results were GLS inhibitor -6%.
CCOC(=O)c1c(-c2ccc(F)cc2)csc1NC(=O)CCN1CCOCC1 was read as G9a block 8.9µM*, HP1b chromo inh inconclusive, JMJD2A Tudor inh 1.8µM*, GLS inhibitor 0% and BAZ2B inh 40µM*.
For CN(C)/C=C/C=C1C(=O)CCCC1=O the results were G9a block inconclusive, HP1b chromo inh inconclusive, JMJD2A Tudor inh inconclusive, GLS inhibitor -30% and BAZ2B inh 56µM*.
Screening Cc1ccc(-c2nc3c(c(=O)[nH]c(=O)n3Cc3ccccc3)n2C)o1 returned G9a block 1.4µM*, HP1b chromo inh -11%, JMJD2A Tudor inh inconclusive, GLS inhibitor -9% and BAZ2B inh inconclusive.
CCOc1ccc(CCNC(=O)CCCn2c(=O)c3cccn3c3ccccc32)cc1 was read as G9a block -5%[59 µM], HP1b chromo inh 10%, JMJD2A Tudor inh -12%, GLS inhibitor -4% and BAZ2B inh 3%.
Screening COC(=O)Cn1c(=O)oc2ccc(C)cc21 returned G9a block -30%, HP1b chromo inh -14%, JMJD2A Tudor inh 32µM*, GLS inhibitor 0% and BAZ2B inh 0%.
O=c1onc2cnc3ccccc3n12 was read as G9a block 34%[12.7 µM].
COc1ccccc1OCCSc1nc2ccc([N+](=O)[O-])cc2s1 was read as G9a block 13µM*, HP1b chromo inh inconclusive, JMJD2A Tudor inh inconclusive, GLS inhibitor 5% and BAZ2B inh inconclusive.

Source: PubChem BioAssay
